Reference: the supplement of paper PMC9942566
± gives the standard deviation of the averaged measurements.

system: Serratia marcescens K904 PosmB-luxCDABE reporter (pMQ747); test: PosmB-lux reporter fold induction (RLU/OD600 relative to no-compound control), highest over Biolog concentrations; higher = stronger Rcs reporter activation; conditions: wild type K904; 4 h
Procedure: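 Serratia marcescens K904 (wild type) or its isogenic ΔrcsB mutant, carrying the Rcs-dependent PosmB-luxCDABE reporter plasmid pMQ747, was grown in LB at OD600 0.1 in Biolog Phenotype MicroArray plates PM11-20 for 4 h at 30-32°C. Each compound is present at 3-4 proprietary concentrations (not stated); per the Fig. S1 legend the value given is the highest fold over those wells. Three independent trials.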

Row | SMILES | PosmB-lux reporter fold induction
1 | Cc1onc(-c2ccccc2Cl)c1C(=O)N[C@@H]1C(=O)N2[C@@H]1SC(C)(C)[C@@H]2C(=O)O [Cloxacillin] (Biolog plate: PM11, well positions: B5-8) | 2.22 ± 0.62
2 | O=c1ccc2ccc(O)cc2o1 [umbelliferone] (Biolog plate: PM19, well positions: C5-8) | 1.07 ± 0.18
3 | CC1(C)S[C@@H]2[C@H](NC(=O)C(C(=O)O)c3ccccc3)C(=O)N2[C@H]1C(=O)O (stereo not given in full) [Carbenicillin] (Biolog plate: PM12, well positions: A9-12) | 2.2 ± 0.17
4 | CC1(C)S[C@@H]2[C@H](NC(=O)[C@H](NC(=O)N3CCNC3=O)c3ccccc3)C(=O)N2[C@H]1C(=O)O [Azlocillin] (Biolog plate: PM13, well positions: B1-4) | 1.96 ± 0.43
5 | CC(C(=O)O)c1cccc(C(=O)c2ccccc2)c1 (stereo not given) [ketoprofen (an NSAID)] (Biolog plate: PM18, well positions: A2-4) | 1.95 ± 0.79
6 | CN(C)[C@@H]1C(O)=C(C(N)=O)C(=O)[C@@]2(O)C(O)=C3C(=O)c4c(O)cccc4[C@@](C)(O)[C@H]3C[C@@H]12 [Tetracycline] (Biolog plate: PM12, well positions: A5-8) | 1.53 ± 0.2
7 | CN[C@@H]1[C@H](O[C@H]2[C@H](O[C@H]3[C@H](O)[C@@H](O)[C@H](N=C(N)N)[C@@H](O)[C@@H]3N=C(N)N)O[C@@H](C)[C@]2(O)C=O)O[C@@H](CO)[C@H](O)[C@H]1O [streptomycin] (Biolog plate: PM16, well positions: E1-4) | 0.916 ± 0.16
8 | CO[C@H]1C[C@H](O[C@H]2[C@H](C)[C@@H](O[C@@H]3O[C@H](C)C[C@H](N(C)C)[C@H]3O)[C@@H](C)C[C@@]3(CO3)C(=O)[C@H](C)[C@@H](O)[C@@H](C)[C@@H](C)OC(=O)[C@@H]2C)O[C@@H](C)[C@@H]1O [Oleandomycin] (Biolog plate: PM15, well positions: F5-8) | 3.29 ± 1.7
9 | CCCCC(CC)CNC(=N)NC(=N)NCCCCCCNC(=N)NC(=N)NCC(CC)CCCC (stereo not given) [Alexidine] (Biolog plate: PM15, well positions: E1-4) | 2.48 ± 0.99
10 | C[C@H]1O[C@@H](n2cc(F)c(=O)[nH]c2=O)[C@H](O)[C@@H]1O [5-fluoro-5'-deoxyuridine] (Biolog plate: PM18, well positions: H1-4) | 1.12 ± 0.19
11 | Cc1nnc(SCC2=C(C(=O)O)N3C(=O)[C@@H](NC(=O)Cn4cnnn4)[C@H]3SC2)s1 [Cefazolin] (Biolog plate: PM11, well positions: E1-4) | 1.18 ± 0.073
12 | CC1(C)S[C@@H]2[C@H](NC(=O)COc3ccccc3)C(=O)N2[C@H]1C(=O)O.CN(C)[C@@H]1C(O)=C(C(=O)NCN2CCN(CCO)CC2)C(=O)[C@@]2(O)C(O)=C3C(=O)c4c(O)cccc4[C@@](C)(O)[C@H]3C[C@@H]12 [Penimepicycline] (Biolog plate: PM12, well positions: B5-8) | 3.22 ± 1.1
13 | O=[N+]([O-])c1ccc(-[n+]2nc(-c3ccccc3)nn2-c2ccc(I)cc2)cc1 [iodonitro tetrazolium violet] (Biolog plate: PM19, well positions: D5-8) | 0.511 ± 0.27
14 | COc1ccc(CO)cc1OC [3,4-Dimethoxy-benzyl alcohol] (Biolog plate: PM15, well positions: F1-4) | 2.75 ± 1.1
15 | O=C(O)c1cn(C2CC2)c2cc(N3CCNCC3)c(F)cc2c1=O [ciprofloxacin] (Biolog plate: PM20, well positions: D5-8) | 1.63 ± 0.41
16 | CC[C@H]1OC(=O)[C@H](C)[C@@H](O[C@H]2C[C@@](C)(OC)[C@@H](O)[C@H](C)O2)[C@H](C)[C@@H](O[C@@H]2O[C@H](C)C[C@H](N(C)C)[C@H]2O)[C@](C)(O)C[C@@H](C)C(=O)[C@H](C)[C@@H](O)[C@]1(C)O [Erythromycin] (Biolog plate: PM11, well positions: F5-8) | 1.38 ± 0.32
17 | NCC(=O)O [Glycine] (Biolog plate: PM13, well positions: F5-8) | 1.52 ± 0.2
18 | CN[C@@H]1[C@@H](O)[C@@H](O[C@@H]2[C@@H](O)[C@H](O[C@H]3OC(CN)=CC[C@H]3N)[C@@H](N)C[C@H]2N)OC[C@]1(C)O [Sisomicin] (Biolog plate: PM12, well positions: D1-4) | 1.55 ± 0.14
19 | NC[C@@H]1O[C@H](O[C@H]2[C@@H](O)[C@H](O[C@@H]3[C@@H](O)[C@H](N)C[C@H](N)[C@H]3O[C@H]3O[C@H](CO)[C@@H](O)[C@H](O)[C@H]3N)O[C@@H]2CO)[C@H](N)[C@@H](O)[C@@H]1O [Paromomycin] (Biolog plate: PM12, well positions: C1-4) | 1.63 ± 0.1
20 | CCS(=O)(=O)CCn1c([N+](=O)[O-])cnc1C [tinidazole] (Biolog plate: PM18, well positions: F5-8) | 1.53 ± 0.081

Row | SMILES | PosmB-lux reporter fold induction
21 | CO[C@H]1C[C@H](O[C@H]2[C@H](C)[C@@H](O[C@@H]3O[C@H](C)C[C@H](N(C)C)[C@H]3OC(C)=O)[C@@H](C)C[C@@]3(CO3)C(=O)[C@H](C)[C@@H](OC(C)=O)[C@@H](C)[C@@H](C)OC(=O)[C@@H]2C)O[C@@H](C)[C@@H]1OC(C)=O [troleandomycin] (Biolog plate: PM20, well positions: H9-12) | 1.36 ± 0.24
22 | O=C1CN(/N=C/c2ccc([N+](=O)[O-])o2)C(=O)N1 [Nitrofurantoin] (Biolog plate: PM14, well positions: E5-8) | 2.33 ± 0.28
23 | CO[C@@H]1[C@@H](OC(N)=O)[C@@H](O)[C@H](Oc2ccc3c(O)c(NC(=O)c4ccc(O)c(CC=C(C)C)c4)c(=O)oc3c2C)OC1(C)C [Novobiocin] (Biolog plate: PM12, well positions: D9-12) | 4.98 ± 0.98
24 | CN(C)CCCN1c2ccccc2Sc2ccc(Cl)cc21 [chlorpromazine] (Biolog plate: PM17, well positions: D9-12) | 2 ± 0.77
25 | CN(C)[C@@H]1C(O)=C(C(N)=O)C(=O)[C@@]2(O)C(O)=C3C(=O)c4c(O)ccc(Cl)c4[C@@](C)(O)[C@H]3C[C@@H]12 [Chlortetracycline] (Biolog plate: PM11, well positions: A5-8) | 1.48 ± 0.4
26 | c1cnc2c(c1)ccc1cccnc12 [1,10-Phenanthroline] (Biolog plate: PM15, well positions: C9-12) | 1.36 ± 0.36
27 | Cn1cnc([N+](=O)[O-])c1Sc1ncnc2[nH]cnc12 [azathioprine] (Biolog plate: PM18, well positions: B9-12) | 0.797 ± 0.12
28 | CCn1cc(C(=O)O)c(=O)c2cnc(N3CCNCC3)nc21 [pipemidic acid] (Biolog plate: PM18, well positions: B5-8) | 1.46 ± 0.24
29 | CC(=O)O[C@H]1C[C@@]2(C)[C@@H](C[C@@H](O)[C@H]3[C@@]4(C)CC[C@@H](O)[C@@H](C)[C@@H]4CC[C@@]32C)/C1=C(\CCC=C(C)C)C(=O)O [Fusidic acid] (Biolog plate: PM15, well positions: C5-8) | 1.01 ± 0.48
30 | Cc1cc(N)c2ccccc2[n+]1CCCCCCCCCC[n+]1c(C)cc(N)c2ccccc21 [Dequalinium chloride] (Biolog plate: PM13, well positions: A5-8) | 1.23 ± 0.086
31 | CN(C)CCC=C1c2ccccc2CCc2ccccc21 [amitriptyline] (Biolog plate: PM20, well positions: A2-4) | 1.19 ± 0.11
32 | Cc1onc(-c2ccccc2)c1C(=O)N[C@@H]1C(=O)N2[C@@H]1SC(C)(C)[C@@H]2C(=O)O [Oxacillin] (Biolog plate: PM12, well positions: B1-4) | 2.16 ± 0.46
33 | C[C@H]1c2cccc(O)c2C(=O)C2=C(O)[C@]3(O)C(=O)C(C(N)=O)=C(O)[C@@H](N(C)C)[C@@H]3[C@@H](O)[C@@H]21 [Doxycycline] (Biolog plate: PM13, well positions: C5-8) | 1.48 ± 0.11
34 | CC[C@H]1OC(=O)C[C@@H](O)[C@H](C)[C@@H](O[C@@H]2O[C@H](C)[C@@H](O[C@H]3C[C@@](C)(O)[C@@H](O)[C@H](C)O3)[C@H](N(C)C)[C@H]2O)[C@@H](CC=O)C[C@@H](C)C(=O)/C=C/C(C)=C/[C@@H]1CO[C@@H]1O[C@H](C)[C@@H](O)[C@@H](OC)[C@H]1OC [Tylosin] (Biolog plate: PM13, well positions: H9-12) | 1.21 ± 0.18
35 | C[C@@H]1NC(=O)[C@@H](N)CNC(=O)[C@H](C2CCNC(=N)N2)NC(=O)/C(=C/NC(N)=O)NC(=O)[C@H](CNC(=O)CC(N)CCCN)NC1=O.N=C1NCC[C@H]([C@@H]2NC(=O)/C(=C/NC(N)=O)NC(=O)[C@H](CNC(=O)C[C@@H](N)CCCN)NC(=O)[C@H](CO)NC(=O)[C@@H](N)CNC2=O)N1 [Capreomycin] (Biolog plate: PM11, well positions: D1-4) | 1.24 ± 0.1
36 | CCn1cc(C(=O)O)c(=O)c2cc(F)c(N3CCNCC3)cc21 [norfloxacin] (Biolog plate: PM16, well positions: B1-4) | 1.02 ± 0.2
37 | CCC[C@@H]1C[C@@H](C(=O)N[C@@H]([C@H]2O[C@H](SC)[C@H](O)[C@@H](O)[C@H]2O)[C@@H](C)O)N(C)C1 [Lincomycin] (Biolog plate: PM11, well positions: A9-12) | 1.16 ± 0.14
38 | [Cl][Cu][Cl] [Cupric chloride] (Biolog plate: PM13, well positions: H1-4) | 1.13 ± 0.12
39 | CS(=O)(=O)c1ccc([C@@H](O)[C@@H](CO)NC(=O)C(Cl)Cl)cc1 [thiamphenicol] (Biolog plate: PM18, well positions: A9-12) | 0.659 ± 0.017
40 | COc1ccc(C[C@H](N)C(=O)N[C@H]2[C@@H](O)[C@H](n3cnc4c(N(C)C)ncnc43)O[C@@H]2CO)cc1 [Puromycin] (Biolog plate: PM15, well positions: F9-12) | 1.9 ± 0.2
